# TDP1 cell CPT: growth inhibition of DT40 Tdp1-/-;hTDP1 cells with camptothecin (screen for TDP1 inhibitors); 12% of 420,000 active; Potency, µM (titrated, usually from 46.2 µM), without a hit: at the highest dose activity change, negative = growth inhibition, hits mostly inhibitors; chicken DT40 Tdp1-/-;hTDP1 cells + 20 nM CPT, ATP luminescence, 48 h; also: potency is read from the fitted curve at half-maximal effect; nearly all actives have a fitted effect of over 55% in size
#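 Chicken DT40 Tdp1-/- cells stably complemented with human TDP1 were seeded at 400 cells/well in medium containing 20 nM camptothecin, exposed to pin-transferred compounds, and grown at 37 °C for at least 48 hr. Viability was read as ATP luminescence.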
# HT1080NT lethal: kills 2HG-producing HT-1080-NT fibrosarcoma cells | Potency, µM (titrated, usually from 46.1 µM), inactives show top-dose activity, negative = less viability, usual class: cytotoxic | 1.6% of 360,000 active | AID 686970 | HT-1080-NT fibrosarcoma viability, CellTiter-Glo ATP luminescence, 48 h;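 also: NT is the 2HG producing partner of a matched IDH1 knockdown line; potency is read from the fitted curve at half-maximal effect; 0% = DMSO-treated cells and -100% = media-only wells without cells; nearly all actives have a fitted effect of over 55% in size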
#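 HT-1080-NT fibrosarcoma cells (2HG-overproducing), 750 cells/well in RPMI with 5% FBS, dosed after 2 h and incubated 48 h at 37C. CellTiter-Glo luminescence normalized to DMSO and no-cell wells; concentration-response curves fitted and classed.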
# IL1B secr inh: inhibitors of inflammasome signaling (IL-1 beta secretion) | THP-1 LPS/ATP IL-1B secretion, AlphaLISA, 16 h; hits give low values | activity change, % at 57.5 µM | 4.7% of 360,000 active; in the data active = activity change below about -50%; inconclusive = mostly about -30% to -49%
#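 Secreted IL-1B measured by AlphaLISA bead assay after 16 h compound exposure of THP-1 cells; compounds (final up to 57.5 uM) added 1 h before LPS (250 ng/mL) and ATP (1.25 mM) stimulation; lower signal means less secretion.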
# 12-LOX inh: ALOX12 (human) lipoxygenase inhibition; 1.1% of 580,000 active; P18054; purified 12hLO, xylenol orange hydroperoxide absorbance; Potency, µM (doses to about 108 µM), for the others: top-dose activity change, negative = inhibition, actives largely listed as inhibitors; also: potency is read from the fitted curve at half-maximal effect
# Target sequence (P18054 whole entry, looked up): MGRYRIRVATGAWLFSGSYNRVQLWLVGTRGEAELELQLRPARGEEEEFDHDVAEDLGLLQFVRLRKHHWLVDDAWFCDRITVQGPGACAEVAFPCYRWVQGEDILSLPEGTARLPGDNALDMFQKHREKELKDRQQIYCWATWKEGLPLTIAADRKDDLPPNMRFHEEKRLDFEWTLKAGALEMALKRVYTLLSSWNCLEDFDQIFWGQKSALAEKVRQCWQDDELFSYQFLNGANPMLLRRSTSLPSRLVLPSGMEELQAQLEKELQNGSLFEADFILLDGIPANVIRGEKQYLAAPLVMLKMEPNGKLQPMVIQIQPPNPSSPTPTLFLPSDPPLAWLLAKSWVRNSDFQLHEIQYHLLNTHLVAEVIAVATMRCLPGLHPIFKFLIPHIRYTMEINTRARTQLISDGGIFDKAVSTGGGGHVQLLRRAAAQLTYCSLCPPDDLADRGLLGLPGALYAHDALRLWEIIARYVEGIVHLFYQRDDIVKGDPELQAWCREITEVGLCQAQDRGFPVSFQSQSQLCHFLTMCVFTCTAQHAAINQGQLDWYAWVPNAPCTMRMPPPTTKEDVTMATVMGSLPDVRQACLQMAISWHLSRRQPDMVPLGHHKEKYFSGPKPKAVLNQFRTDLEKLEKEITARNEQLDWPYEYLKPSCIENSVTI
#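 Hydroperoxide product was detected by ferrous iron/xylenol orange as the 573 to 405 nm absorbance ratio. Arachidonic acid at 40 uM (final) was turned over for 30 min at room temperature by 150 nM human 12hLO, pH 7.0 Hepes buffer, after 15 min compound preincubation.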
# TDP1 cell noCPT: qHTS for Inhibitors of human tyrosyl-DNA phosphodiesterase 1 (TDP1): qHTS in cells in absence of CPT; DT40 Tdp1-/- hTDP1 cells, no CPT, ATP luminescence, 48 h; Potency, µM (titrated, usually from 46.2 µM), inactives show at the highest dose activity change, negative = growth inhibition, most hits filed as inhibitors; 15% of 420,000 active; AID 686978, 2013; also: potency is read from the fitted curve at half-maximal effect; nearly all actives have a fitted effect of over 55% in size
#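 Luminescent ATP content (CellTiter-Glo) served as the growth readout. Knockout chicken DT40 cells expressing human TDP1 were exposed to compounds without camptothecin for a minimum 48 hr at 37 °C.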
# HT1080 IDH1KD tx: toxicity to HT-1080 IDH1 knockdown cells (counter line). 2% of 360,000 active. AID 686971. HT-1080 IDH1 knockdown viability, ATP luminescence, 48 h. Potency, µM (top dose mostly 46.1 µM), without a hit: top-dose activity, negative = toxicity, hits mostly cytotoxic;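 also: potency is read from the fitted curve at half-maximal effect; 0% = DMSO wells and -100% = cell-free medium wells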
#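 HT-1080-IDH1KD cells (IDH1 knocked down), 750/well in RPMI with 5% FBS, treated with compound 48 h at 37 degrees C. Viability by CellTiter-Glo luminescence, normalised to DMSO and no-cell wells; concentration-response curves classed.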
# * hit, by the source's call; ? = inconclusive; · = not tested or not shown. Many of the other results were omitted from the sample, so hits are more common in it than they were. Unless noted, calls follow the shape of the dose curve; as a rule, active = well fitted curve in the direction sought with a large enough effect; inconclusive = small, poorly fitted or top-dose-only effect, or another doubt; inactive = no such curve, though single readings can be large; an effect the other way counts as inactive or inconclusive. Unless noted, % is scaled to controls: 0 for no effect and ±100 for the full control effect.
SMILES,TDP1 cell CPT,HT1080NT lethal,IL1B secr inh,12-LOX inh,TDP1 cell noCPT,HT1080 IDH1KD tx
CCCN(CCO)CCCc1ccccc1,1%,20%,-4,?,-15%,20%
Clc1cccc(C[n+]2cc(-c3ccccc3)n3c2CCC3)c1,2.9µM*,0%,-4,7%,2.6µM*,?
CCOC(=O)c1cnc2cc(C)nn2c1C,10%,?,6,118%,-17%,17%
Cc1ccc(C2(c3ccccc3)NC(=O)N(CC(=O)NC3CCCCC3)C2=O)cc1C (stereo unspecified),?,-3%,-20,-27%,18µM*,-21%
CC1CCC(NC(=O)c2cccc(S(=O)(=O)N3CCN(c4ccc(F)cc4)CC3)c2)CC1 (stereo unspecified),?,3%,12,3%,9.2µM*,1%
c1ccc(-n2ncc3c(Oc4cccnc4)ncnc32)cc1,·,·,·,19%,·,·
CC(=NN1CC(=O)NC1=O)c1ccc([N+](=O)[O-])o1,?,?,9,-18%,16µM*,-4%
COCC(C)NC(=O)NC1(C(F)(F)F)Oc2ccc(Cl)cc2O1 (stereo unspecified),13µM*,-21%,58,-25%,13µM*,?
CCOC(=O)C1CCN(C(=O)CCc2nnc3ccc(N4CCC(C)CC4)nn23)CC1,18µM*,-2%,0,12%,?,6%
CC(=O)c1ccc(NC(=O)O[C@@H]2CO[C@H]3[C@@H]2OC[C@@H]3n2nnnc2-c2ccc(-c3ccccc3)cc2)cc1,·,·,·,9%,·,·
CCOc1ccc2nc(N3CCN(C(=O)CS(=O)(=O)c4ccc(F)cc4)CC3)sc2c1,15µM*,·,·,?,16µM*,·
COc1ccc(CCn2c(=O)c3cccnc3n(CC(=O)Nc3c(C)cccc3C)c2=O)cc1OC,14%,·,·,-6%,-24%,·
COc1ccccc1NC(=O)C1CCC(CNS(=O)(=O)c2ccc3c(c2)CC(C)N3C(C)=O)CC1 (stereo unspecified),10µM*,·,·,-26%,10µM*,·
CCCCCc1ccc(C)cc1O,-68%,·,·,·,-72%,·
COc1cc(C)c(Cl)cc1S(=O)(=O)NCc1ccccn1,-10%,15%,-17,-1%,10%,13%
Nc1ncnc2c1ncn2[C@@H]1O[C@H](CNCc2ccc(OCc3ccccc3)cc2)[C@@H](O)[C@H]1O,18µM*,-26%,0,-1%,10µM*,-25%
CCOc1ccc(-c2c(C#N)c(N)nc3sc(C(=O)c4ccccc4)c(N)c23)cc1,?,-5%,83,0%,-22%,-1%
CCOc1cc2c(cc1/C=C(/C#N)c1ccccn1)OC(C)C2 (stereo unspecified),·,·,·,-45%,·,·
COCCNc1nc2c(c(=O)n(C)c(=O)n2C)n1Cc1cc(OC)ccc1Cl,·,·,·,19%,·,·
C[C@H](CO)N1C[C@H](C)[C@@H](CN(C)C)Oc2c(NC(=O)CCCCCC(=O)Nc3ccccc3N)cccc2C1=O,18µM*,0%,16,7%,?,-1%
COc1ccc(NC(=O)Nc2cccc(-c3ccc(N4CCCCC4)nn3)c2)c(OC)c1,·,·,·,37%,·,·
CCCC[C@H]1COCCS(=O)(=O)N1Cc1ccc(C)cc1,?,-2%,·,-1%,26µM*,-6%
O=C(C1CCCC1)N1CCC(CC2CC(c3cccc(Br)c3)=NO2)(C(=O)NCC2CCCCC2)CC1 (stereo unspecified),16µM*,-8%,0,?,?,-6%
Cc1cnc(CNc2ncncc2-c2ccccc2C(F)(F)F)cn1,?,·,·,22µM*,-28%,·
CC1(c2ccccc2)N(Cc2ccccc2)C(=O)OC12CCN(Cc1ccc(C(=O)O)cc1)CC2 (stereo unspecified),·,·,·,10%,·,·
Nc1ccccc1SCC(O)Cn1ccc2ccccc21 (stereo unspecified),7%,-15%,-24,·,-22%,-17%
c1ccc(-c2nc3ccccc3c3nncn23)cc1,?,13%,7,14%,?,20%
